This note sets out measurements from PubChem BioAssay (Tox21).

Molecules are shown by their SMILES. Results filed as inconclusive are left out. The source made the active and inactive calls. Unless noted, calls come from the whole dose curve; as a rule, active = well fitted curve in the direction sought with a large enough effect in the repeat runs; inconclusive = weak or mixed curves; inactive = no such curve, though single readings can be large; an effect the other way counts as inactive or inconclusive.

Experiment [1] is described as follows: qHTS assay to identify aromatase inhibitors - cell viability counter screen (AID 743084).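 Note: cells stimulated with testosterone during compound exposure; nearly all actives have a fitted effect of over 55% in size.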 Note: potency is the fitted concentration of half-maximal effect.
Experiment [2] deals with Aryl hydrocarbon receptor (Homo sapiens) (UniProt P35869). The experiment in a line: qHTS assay to identify small molecule that activate the aryl hydrocarbon receptor (AhR) signaling pathway (AID 743085).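 For activation: HG2L7.5c1 human HepG2 liver cells with stably integrated DRE-driven firefly reporter; series mostly up to about 70 µM.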 Note: nearly all actives have a fitted effect of over 15% in size. Note: potency is the fitted concentration of half-maximal effect. Summed up: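 24 h compound exposure, 37C, HepG2-derived HG2L7.5c1 cells with DRE-responsive luciferase. Readouts: fluorescence viability, then luminescence at room temperature after 30 min.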

A short description of experiment [3]: qHTS assay to identify small molecule that activate the aryl hydrocarbon receptor (AhR) signaling pathway - cell viability counter screen (AID 743086).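 Note: HepG2 liver cells carrying the AhR DRE luciferase reporter; series mostly up to about 70 µM; nearly all actives have a fitted effect of over 45% in size.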 Summed up: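 HepG2-AhR-luc (HG2L7.5c1) cells, 4000/well, treated 24 h at 37 C with compound; viability measured as CellTiter-Fluor fluorescence after 30 min in the same wells as the luciferase read.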
The target of experiment [4] is Peroxisome proliferator-activated receptor gamma (Homo sapiens) (UniProt P37231). The experiment in a line: qHTS assay to identify small molecule agonists of the peroxisome proliferator-activated receptor gamma (PPARg) signaling pathway (AID 743094; active = well fitted activation curve with a large enough effect in the signal ratio in the repeat runs, not every such curve was filed as active; the % refers to the signal ratio). The essentials: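 Compounds dissolved in DMSO were added to PPARg UAS-bla HEK293H cells for 17 h at 37C, and reporter expression was quantified by fluorescence intensity after 1 h with LiveBLAzer B/G FRET substrate.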

The nature of experiment [5]: qHTS assay to identify small molecule antagonists of the peroxisome proliferator-activated receptor gamma (PPARg) signaling pathway - cell viability counter screen (AID 743194). Note: nearly all actives have a fitted effect of over 55% in size. The essentials:
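Cytotoxicity counter screen in PPARg-bla HEK293H cells, same wells as reporter assay. Compounds plus 50 nM rosiglitazone (final) for 17 h at 37 C, then viability read by CellTiter-Glo luminescence.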
A general note: In qHTS, concentration-response curves come from the screen itself.

Experiment [6] in a line: qHTS assay for small molecule agonists of the antioxidant response element (ARE) signaling pathway (AID 743202; active = well fitted activation curve with a large enough effect in the signal ratio in the repeat runs, not every such curve was filed as active; the % refers to the signal ratio; note: potency is the fitted concentration of half-maximal effect). Summed up:
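Agonist mode reporter screen: HepG2 cells with ARE-controlled beta-lactamase are incubated with test compounds for 16 h at 37 C, and beta-lactamase activity is measured as fluorescence of cleaved B/G FRET substrate.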

Experiment [7] is described as follows: qHTS assay for small molecule agonists of the antioxidant response element (ARE) signaling pathway - cell viability counter screen (AID 743203; calls by dose curve; note: nearly all actives have a fitted effect of over 55% in size). The essentials: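 Following 16 hrs of compound treatment at 37C, HepG2 cells with an ARE-controlled beta-lactamase gene were lysed with CellTiter-Glo. Luminescence was read after 30 min at room temperature.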
Experiment [8] is described as follows: qHTS assay for small molecule activators of the heat shock response signaling pathway - cell viability counter screen (AID 743209). Note: nearly all actives have a fitted effect of over 50% in size. The essentials:
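Readout: CellTiter-Glo luminescence, 30 min at room temperature. System: HSE-bla HeLa cells, 1500/well, plated overnight. Treatment: compounds in DMSO, 5 h at 37 C.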

The nature of experiment [9]: qHTS assay for small molecule activators of the heat shock response signaling pathway (AID 743210; active = well fitted activation curve with a large enough effect in the signal ratio in the repeat runs, with a control signal flat, not every such curve was filed as active; the % refers to the signal ratio;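 note: HeLa cells with beta-lactamase reporter driven by heat shock elements; series mostly up to about 63 µM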). The essentials:
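Quantitative high-throughput format using an engineered HeLa line in which heat shock response elements drive beta-lactamase; after 5 h with compound, cells received a B/G FRET substrate and fluorescence was read.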

A short description of experiment [10]: qHTS assay to identify small molecule antagonists of the peroxisome proliferator-activated receptor delta (PPARd) signaling pathway - cell viability counter screen (AID 743213). Note: nearly all actives have a fitted effect of over 50% in size. Summed up:
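Cytotoxicity counter screen: CellTiter-Glo luminescence read 30 min after addition, in the same wells as the reporter assay. There, PPARd UAS-bla HEK293H cells (3000/well) were treated 17 h at 37 C with compound and 300 nM L165041.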

Experiment [11] is described as follows: qHTS assay to identify small molecule agonists of the farnesoid-X-receptor (FXR) signaling pathway - cell viability counter screen (AID 743218). Note: nearly all actives have a fitted effect of over 45% in size. The essentials:
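Parallel cytotoxicity test: compound-treated (16 h, 37 C) HEK 293T FXR-bla reporter cells were lysed with CellTiter-Glo and luminescence recorded.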

Experiment [12] is described as follows: qHTS assay to identify small molecule antagonists of the farnesoid-X-receptor (FXR) signaling pathway - cell viability counter screen (AID 743221; active = well fitted cell-killing curve with a large enough effect in the repeat runs, not every such curve was filed as active; note: nearly all actives have a fitted effect of over 50% in size). The essentials:
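In GeneBLAzer FXR-UAS-bla HEK 293T cells stimulated with 50 uM chenodeoxycholic acid (final), compounds acted for 16 h at 37 C. Viability was assessed afterwards by CellTiter-Glo luminescence.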

Experiment [13] concerns the target Vitamin D3 receptor (Homo sapiens) (UniProt P11473). The experiment in a line: qHTS assay to identify small molecule agonists of the vitamin D receptor (VDR) signaling pathway (AID 743222; calls by dose curve). The essentials: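 In VDR-bla cells, compound-induced beta-lactamase expression is quantified by FRET substrate fluorescence. Treatment lasts 16 h at 37C; substrate develops 2 h at room temperature.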

Experiment [14] addresses Peroxisome proliferator-activated receptor gamma (Homo sapiens) (UniProt P37231). The experiment can be described thus: qHTS assay to identify small molecule antagonists of the peroxisome proliferator-activated receptor gamma (PPARg) signaling pathway (AID 743191; calls by dose curve; note: nearly all actives have a fitted effect of over 30% in size; note: potency is the fitted concentration of half-maximal effect). Summed up: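 GeneBLAzer PPARg UAS-bla HEK293H cells, 5 h post-plating, exposed to compounds 17 h at 37C. LiveBLAzer B/G FRET substrate added for 1 h at room temperature; beta-lactamase reporter read by fluorescence intensity.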

Experiment [15] addresses Peroxisome proliferator-activated receptor delta (Homo sapiens) (UniProt Q03181). The experiment can be described thus: qHTS assay to identify small molecule agonists of the peroxisome proliferator-activated receptor delta (PPARd) signaling pathway (AID 743212; calls by dose curve). The essentials:
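Quantitative high-throughput agonist screen in a HEK293H beta-lactamase reporter line under UAS control. Compounds in DMSO, at 37 C. Fluorescence read after 2 h with FRET substrate at room temperature.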

Experiment [16] has the same target. The experiment in a line: qHTS assay to identify small molecule antagonists of the peroxisome proliferator-activated receptor delta (PPARd) signaling pathway (AID 743215; active = well fitted inhibition curve with a large enough effect in the signal ratio in the repeat runs, not every such curve was filed as active; the % refers to the signal ratio;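 note: cells stimulated with agonist L165041 at 300 nM final during compound exposure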; note: potency is the fitted concentration of half-maximal effect). Summed up:
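HEK293H UAS-bla, PPARd; agonist L165041 300 nM final with cpd in DMSO; 37 C 17 h; FRET substrate, RT 2 h; fluorescence intensity.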

The target of experiment [17] is Bile acid receptor (Homo sapiens) (UniProt Q96RI1). The experiment can be described thus: qHTS assay to identify small molecule antagonists of the farnesoid-X-receptor (FXR) signaling pathway (AID 743217; active = well fitted inhibition curve with a large enough effect in the signal ratio in the repeat runs, not every such curve was filed as active; the % refers to the signal ratio). Summed up: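 GeneBLAzer FXR-UAS-bla HEK 293T, CDCA-stimulated (50 uM final). Compound treatment 16 h, 37 °C. Detection: beta-lactamase cleavage of B/G FRET substrate, fluorescence.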

Experiment [18] can be described thus: qHTS assay to identify small molecule agonists of the peroxisome proliferator-activated receptor delta (PPARd) signaling pathway - cell viability counter screen (AID 743211). Note: nearly all actives have a fitted effect of over 55% in size. Summed up:
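Luminescent ATP viability assay (CellTiter-Glo, 30 min RT) in UAS-bla HEK293H cells carrying the PPAR delta reporter construct, 3000 cells/well, after a 17 h compound treatment at 37 C.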

The target in experiment [19] is Bile acid receptor (Homo sapiens) (UniProt Q96RI1). The experiment in a line: qHTS assay to identify small molecule agonists of the farnesoid-X-receptor (FXR) signaling pathway (AID 743220; active = well fitted activation curve with a large enough effect in the signal ratio in the repeat runs, not every such curve was filed as active; the % refers to the signal ratio). Summed up: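 Beta-lactamase reporter under UAS control in GeneBLAzer FXR HEK 293T cells (5000/well) measured with LiveBLAzer FRET substrate after 2 h at room temperature. Compound exposure lasted 16 h at 37C.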

The target of experiment [20] is Vitamin D3 receptor (Homo sapiens) (UniProt P11473). The experiment can be described thus: qHTS assay to identify small molecule antagonists of the vitamin D receptor (VDR) signaling pathway (AID 743223; active = well fitted inhibition curve with a large enough effect in the signal ratio in the repeat runs, not every such curve was filed as active; the % refers to the signal ratio). The essentials: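 Agonist 1alpha,25-dihydroxyvitamin D3 (3 nM in well) was added with each compound to VDR-bla cells preincubated 4 h. Cells stood 16 h at 37C, then FRET substrate 2 h at room temperature; fluorescence intensity recorded.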
Chain of Vitamin D3 receptor (Homo sapiens) (P11473 whole entry, looked up): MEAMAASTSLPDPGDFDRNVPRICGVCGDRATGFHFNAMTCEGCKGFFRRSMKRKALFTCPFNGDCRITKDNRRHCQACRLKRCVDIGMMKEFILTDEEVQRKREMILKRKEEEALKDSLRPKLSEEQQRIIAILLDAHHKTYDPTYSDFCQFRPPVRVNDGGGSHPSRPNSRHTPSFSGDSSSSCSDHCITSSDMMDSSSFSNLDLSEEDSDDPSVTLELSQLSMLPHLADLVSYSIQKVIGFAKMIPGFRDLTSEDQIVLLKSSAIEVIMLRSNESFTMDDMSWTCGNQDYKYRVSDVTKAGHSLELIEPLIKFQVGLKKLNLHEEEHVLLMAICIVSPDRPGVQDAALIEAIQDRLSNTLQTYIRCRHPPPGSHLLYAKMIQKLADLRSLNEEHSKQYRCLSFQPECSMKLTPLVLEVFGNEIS

Chain of Peroxisome proliferator-activated receptor gamma (Homo sapiens) (P37231 whole entry, looked up): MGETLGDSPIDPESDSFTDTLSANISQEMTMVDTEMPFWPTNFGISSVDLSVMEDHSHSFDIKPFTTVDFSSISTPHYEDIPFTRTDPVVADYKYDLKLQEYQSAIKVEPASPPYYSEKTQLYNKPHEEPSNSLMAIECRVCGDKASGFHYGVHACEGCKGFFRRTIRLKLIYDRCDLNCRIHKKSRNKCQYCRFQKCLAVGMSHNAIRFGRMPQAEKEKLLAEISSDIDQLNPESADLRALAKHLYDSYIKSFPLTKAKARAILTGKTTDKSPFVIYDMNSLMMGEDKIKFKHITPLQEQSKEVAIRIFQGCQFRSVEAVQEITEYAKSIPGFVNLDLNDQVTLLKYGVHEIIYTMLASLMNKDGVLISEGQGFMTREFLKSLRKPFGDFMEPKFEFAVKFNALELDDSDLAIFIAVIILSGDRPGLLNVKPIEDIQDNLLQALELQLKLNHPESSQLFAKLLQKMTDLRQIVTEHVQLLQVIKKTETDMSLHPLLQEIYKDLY
Chain of Bile acid receptor (Homo sapiens) (Q96RI1 whole entry, looked up): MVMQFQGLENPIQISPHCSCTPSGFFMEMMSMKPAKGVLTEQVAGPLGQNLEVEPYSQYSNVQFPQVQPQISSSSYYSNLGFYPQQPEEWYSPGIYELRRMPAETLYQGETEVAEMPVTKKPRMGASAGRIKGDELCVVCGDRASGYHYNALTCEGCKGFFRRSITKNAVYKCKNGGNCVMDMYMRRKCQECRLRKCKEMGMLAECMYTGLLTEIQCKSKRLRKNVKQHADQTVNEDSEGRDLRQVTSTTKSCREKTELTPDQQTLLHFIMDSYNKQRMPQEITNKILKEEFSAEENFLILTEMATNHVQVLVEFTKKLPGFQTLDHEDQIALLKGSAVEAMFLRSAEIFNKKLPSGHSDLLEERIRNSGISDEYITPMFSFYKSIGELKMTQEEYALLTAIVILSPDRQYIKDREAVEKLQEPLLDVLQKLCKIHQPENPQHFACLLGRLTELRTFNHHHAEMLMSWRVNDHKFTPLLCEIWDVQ
Chain of Aryl hydrocarbon receptor (Homo sapiens) (P35869 whole entry, looked up): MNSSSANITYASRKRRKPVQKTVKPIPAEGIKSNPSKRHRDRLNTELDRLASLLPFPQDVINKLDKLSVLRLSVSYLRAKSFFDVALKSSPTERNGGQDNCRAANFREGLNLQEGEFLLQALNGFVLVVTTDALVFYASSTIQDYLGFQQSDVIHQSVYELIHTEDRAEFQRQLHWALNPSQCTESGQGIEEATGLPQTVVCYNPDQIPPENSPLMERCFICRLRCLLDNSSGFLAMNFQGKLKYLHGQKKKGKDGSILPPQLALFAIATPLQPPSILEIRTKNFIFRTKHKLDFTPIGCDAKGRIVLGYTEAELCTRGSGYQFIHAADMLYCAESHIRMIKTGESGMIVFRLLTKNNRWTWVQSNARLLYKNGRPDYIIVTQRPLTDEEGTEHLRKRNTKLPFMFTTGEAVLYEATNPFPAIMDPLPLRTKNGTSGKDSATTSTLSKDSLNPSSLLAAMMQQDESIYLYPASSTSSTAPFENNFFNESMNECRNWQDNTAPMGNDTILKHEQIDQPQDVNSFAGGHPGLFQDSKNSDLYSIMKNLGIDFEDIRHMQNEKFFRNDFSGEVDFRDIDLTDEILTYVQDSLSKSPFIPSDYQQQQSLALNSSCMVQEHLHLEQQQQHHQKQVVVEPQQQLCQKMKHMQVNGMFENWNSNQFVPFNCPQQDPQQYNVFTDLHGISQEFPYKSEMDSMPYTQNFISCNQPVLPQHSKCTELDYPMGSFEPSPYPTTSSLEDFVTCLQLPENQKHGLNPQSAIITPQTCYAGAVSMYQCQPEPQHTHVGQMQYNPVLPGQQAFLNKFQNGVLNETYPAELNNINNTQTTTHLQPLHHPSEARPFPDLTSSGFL
Chain of Peroxisome proliferator-activated receptor delta (Homo sapiens) (Q03181 whole entry, looked up): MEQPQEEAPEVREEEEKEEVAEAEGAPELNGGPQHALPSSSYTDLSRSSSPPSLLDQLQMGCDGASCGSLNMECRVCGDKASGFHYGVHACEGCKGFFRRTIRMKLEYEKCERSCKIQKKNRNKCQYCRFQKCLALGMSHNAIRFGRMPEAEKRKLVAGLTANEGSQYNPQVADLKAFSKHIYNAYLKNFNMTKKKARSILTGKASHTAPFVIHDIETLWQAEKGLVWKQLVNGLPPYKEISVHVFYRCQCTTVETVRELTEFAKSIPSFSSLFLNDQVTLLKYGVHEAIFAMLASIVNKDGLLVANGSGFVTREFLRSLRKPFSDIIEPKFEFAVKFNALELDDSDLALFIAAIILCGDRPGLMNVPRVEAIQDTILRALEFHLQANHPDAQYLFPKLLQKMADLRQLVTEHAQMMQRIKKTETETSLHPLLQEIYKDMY

In the case of `O=C(OCC1CO1)C1CCCCC1C(=O)OCC1CO1` (configuration not stated), the Potency in [1] and in [6] was 48.6 µM (active) each time. Also, the Potency result in experiment [2], in [3], in [4], in experiment [5], in experiment [7] and in [8] was “inactive” in each case. For the same molecule, the Potency result in experiment [9], in [10], in experiment [11], in experiment [12] and in experiment [13] was “inactive” throughout.
Consider `Oc1ccc2cc(SSc3ccc4cc(O)ccc4c3)ccc2c1`, for which the results for the Potency in experiment [1], in experiment [14] and in experiment [16] were 54.5 µM (active), 13.8 µM (active) and 17.4 µM (active), respectively. Moreover, the Potency entry in experiment [2], in experiment [3], in [4], in experiment [7], in experiment [8] and in [15] was “inactive” throughout. Further, the Potency entry in experiment [17] and in experiment [12] was “inactive” in each case.
Consider `CC(=O)OCC(C)OC(C)=O` (configuration not stated), for which the Potency result in experiment [1], in experiment [2], in experiment [3], in experiment [4], in experiment [14] and in experiment [5] was “inactive” in each case. In addition, the Potency entry in experiment [7], in [8], in experiment [18], in [15], in experiment [10] and in [16] was “inactive” throughout. Further, the Potency result in [17], in experiment [12] and in [13] was “inactive” each time.
On to `NNC(=O)c1cccc(C(=O)NN)c1`, for which the Potency entry in [1], in [3], in experiment [4], in experiment [14], in experiment [5] and in [6] was “inactive” each time. Besides, the Potency result in experiment [7], in experiment [8], in experiment [9], in experiment [15], in experiment [10] and in experiment [16] was “inactive” throughout. In addition, the Potency entry in experiment [17], in [11], in [19], in experiment [12] and in experiment [13] was “inactive” each time. For the same molecule, in [2], the Potency is 27.3 µM (active).
On to `C[C@]12CCC(=O)C=C1CC[C@@H]1[C@@H]2[C@@H](O)C[C@@]2(C)[C@H]1CC[C@]2(O)C(=O)COC(=O)CCC(=O)O`, for which the Potency result in experiment [1], in experiment [2], in [3], in experiment [4], in experiment [5] and in experiment [6] was “inactive” in each case. In addition, the Potency entry in [7], in experiment [8], in [10], in experiment [17], in experiment [11] and in experiment [19] was “inactive” throughout. For the same molecule, the Potency entry in experiment [12], in experiment [13] and in experiment [20] was “inactive” each time.
Turning to `CC(=O)SC[C@@H](Cc1ccccc1)C(=O)NCC(=O)OCc1ccccc1`, the Potency entry in [1], in experiment [2], in experiment [3], in experiment [4], in experiment [14] and in experiment [5] was “inactive” in each case. The Potency entry in [6], in experiment [7], in experiment [8], in experiment [9], in experiment [15] and in [10] was “inactive” throughout. The Potency entry in experiment [16], in experiment [11] and in experiment [12] was “inactive” each time.
In the case of `CSc1cnc(C)cn1`, the Potency result in experiment [1], in [2], in [3], in [4], in [14] and in experiment [5] was “inactive” throughout. The Potency result in experiment [7], in experiment [8], in experiment [9], in experiment [18], in experiment [15] and in experiment [10] was “inactive” in each case. Further, the Potency result in [16], in experiment [11] and in [12] was “inactive” in each case.
In the case of `c1ccc(CSCc2ccccc2)cc1`, the Potency result in experiment [1], in experiment [2], in experiment [3], in experiment [4], in experiment [14] and in [5] was “inactive” in each case. In addition, the Potency entry in experiment [7], in [8], in experiment [9], in experiment [18], in experiment [15] and in experiment [16] was “inactive” throughout. Besides, the Potency result in experiment [11], in [12] and in experiment [13] was “inactive” each time.
